Measured values reported in PubChem BioAssay (NCI).
About 83,000 compounds went through this panel and 20% of them were active in at least one assay; those are over-represented in the sample as a whole.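 Activity criterion: percent growth below 10, measured after cells in 96-well plates were exposed to a single compound concentration for 48 hours.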 A number with no mark means an inactive call. The source made the active and inactive calls.

Tests used:
Test in all cases: NCI-60 one-dose screen, 48 h (100 = growth as untreated, 0 = no growth, -100 = all killed)
Conditions in all cases: 10 µM unless noted
HCT-15 colon = test system: HCT-15 colon
HT29 colon = test system: HT29 colon
SNB-75 CNS = test system: SNB-75 CNS
SNB-19 CNS = test system: SNB-19 CNS
U251 CNS = test system: U251 CNS
PC-3 prostate = test system: PC-3 prostate
SK-MEL-5 melanoma = test system: SK-MEL-5 melanoma
UACC-62 melanoma = test system: UACC-62 melanoma
LOX IMVI melanoma = test system: LOX IMVI melanoma
SK-MEL-28 melanoma = test system: SK-MEL-28 melanoma

Compound | growth (HCT-15 colon) | growth (HT29 colon) | growth (SNB-75 CNS) | growth (SNB-19 CNS) | growth (U251 CNS) | growth (PC-3 prostate) | growth (SK-MEL-5 melanoma) | growth (UACC-62 melanoma) | growth (LOX IMVI melanoma) | growth (SK-MEL-28 melanoma)
CCN(CC)CCCNC(=O)c1ccc(N)cc1 | 101% | 100% | 95.5% | 102% | 101% | 101% | 97.7% | 105% | 103% | 96.8%
Cc1ccc2c(n1)C(=O)C(Oc1ccc(F)cc1)=CC2=O | 81.8% | 108% | 83% | 110% | 95.3% | 98.9% | 91.4% | 99.7% | 88.5% | 113%
O=C(O)c1ccc(CO)o1 | 103% | 106% | 90.7% | 103% | 91.8% | 105% | 107% | 101% | 109% | 103%
CCOC(=O)C1C(=O)C=C(c2cnccn2)CC1c1ccc(OC)c(OC)c1 (stereo not given) | 98.9% | 93.1% | 105% | 102% | 99.5% | 70.4% | 103% | 101% | 100% | 102%
CC(C)CCC[C@@H](C)[C@H]1CCC2C3=CCn4c(=O)ccc(=O)n4C3CC[C@@]21C (stereo not given in full) | -44.6% (active) | -63.7% (active) | -100% (active) | -96.8% (active) | -96.9% (active) | -85.5% (active) | -100% (active) | -97.5% (active) | -89.5% (active) | -93% (active)
C[C@@H]1C(=O)N(C[C@@H](Cc2ccccc2)NC(=O)OCc2ccccc2)[C@]1(Cc1ccccc1)C(=O)OCc1ccccc1 | 41.6% | 50.7% | 61.1% | 44.3% | 34.6% | 14.2% | -6.61% (active) | 43.3% | 51.8% | 63.9%
O=C(/C=C/C12c3ccccc3C(c3ccccc31)C1C(=O)NC(=O)C12)c1ccc(Cl)cc1 (stereo not given) | -43.1% (active) | 7.13% (active) | 8.43% (active) | 17.3% | -10.9% (active) | 21.7% | -61.5% (active) | -18.3% (active) | -87.9% (active) | -32.1% (active)
CCCCN1CCN(c2ccc3nc(-c4ccc5nc(-c6ccc(OCC)c(OCC)c6)[nH]c5c4)[nH]c3c2)CC1 | -30.4% (active) | -20.8% (active) | 24.1% | -28.8% (active) | -61.4% (active) | -49.1% (active) | 8.19% (active) | 17.7% | -81.9% (active) | 45.8%
COc1cc(-c2ccc(N=Nc3c(O)c(C(=O)Nc4ccccc4OC)cc4ccccc34)c(OC)c2)ccc1N=Nc1c(O)c(C(=O)Nc2ccccc2OC)cc2ccccc12 | 101% | 108% | 74.8% | 96% | 94% | 93.4% | 98.9% | 101% | 86.3% | 97.4%
N#C/C(=C\c1ccc(Br)cc1)n1nnc2cc(Cl)c(Cl)cc21 | 14% | 9.9% (active) | 25.5% | 47.7% | 23.4% | 33.5% | 43.3% | 46.7% | -9.55% (active) | 51.4%
C/C(=N\NC(=O)Cn1c(-c2ccc(S(C)(=O)=O)cc2)nc2cc(Cl)ccc21)c1ccc(Cl)cc1 | 77% | 79.7% | 69.7% | 84.3% | 79.7% | 49.2% | 84.2% | 76.2% | 89.4% | 90%
N=C(N)c1ccc(-c2ccc(-c3ccc(Cl)cn3)s2)cc1 | -46% (active) | 0.247% (active) | 62% | 65.7% | -24.7% (active) | 56.3% | 70.5% | 89.7% | -82.1% (active) | 76.4%
